# Experimental data taken from PubChem BioAssay (Tox21).
# Where “and” joins values, the source holds several entries; their conditions need not be identical. Equal values may be shown once. Inconclusive results are not listed. Entries that show only a call come without a potency. Some structures have more than one record in an assay (separate samples or runs), and their calls can disagree. Calls of active or inactive are those of the source. Unless noted, calls come from the whole dose curve.
# Columns and labels:
# [1] = qHTS assay to identify small molecule antagonists of the sonic hedgehog signaling (Shh) pathway (AID 1259369); note: nearly all actives have a fitted effect of over 45% in size; note: potency is the fitted concentration of half-maximal effect
# Summary of the method: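 Antagonist mode: compound added to 3T3 Gli1-Luc cells followed by conditioned-medium stimulation, 24 h at 37 C, 5% CO2. Inhibition taken as loss of Gli1-driven luciferase luminescence.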
# [2] = molecular target: Estrogen receptor beta (Homo sapiens) (UniProt Q92731); experiment: qHTS assay to identify small molecule agonists of the estrogen receptor beta (ER-beta) signaling pathway (AID 1259377; active = well fitted activation curve with a large enough effect in the signal ratio in the repeat runs, not every such curve was filed as active; the % refers to the signal ratio)
# Chain of Estrogen receptor beta (Homo sapiens) (Q92731 whole entry, looked up): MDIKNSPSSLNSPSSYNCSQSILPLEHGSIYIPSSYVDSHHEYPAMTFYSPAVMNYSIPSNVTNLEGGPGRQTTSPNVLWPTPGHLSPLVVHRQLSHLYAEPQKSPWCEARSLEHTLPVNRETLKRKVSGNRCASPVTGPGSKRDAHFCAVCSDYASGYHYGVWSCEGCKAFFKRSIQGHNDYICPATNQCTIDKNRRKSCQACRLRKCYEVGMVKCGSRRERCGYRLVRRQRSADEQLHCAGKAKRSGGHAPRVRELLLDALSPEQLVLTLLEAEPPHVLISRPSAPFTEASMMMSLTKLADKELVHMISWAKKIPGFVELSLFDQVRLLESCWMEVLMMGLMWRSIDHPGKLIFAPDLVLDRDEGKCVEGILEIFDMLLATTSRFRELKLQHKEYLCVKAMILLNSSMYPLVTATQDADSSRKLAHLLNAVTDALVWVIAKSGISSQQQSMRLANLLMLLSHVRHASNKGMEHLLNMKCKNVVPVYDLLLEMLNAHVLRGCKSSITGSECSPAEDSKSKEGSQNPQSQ
# Summary of the method: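 A UAS-controlled beta-lactamase reporter in ER-beta-UAS-bla HEK293T cells reports receptor activation. Compounds act for 16 hr at 37C in 2% charcoal-stripped serum, and a FRET substrate is read by fluorescence after 2 hours.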
# [3] = qHTS assay to identify small molecule agonists of the androgen receptor (AR) signaling pathway in the presence of an antagonist - cell viability counter screen (AID 1259379; active = well fitted curve in the direction sought with a large enough effect in the repeat runs; an effect the other way counts as inactive or inconclusive; note: nearly all actives have a fitted effect of over 25% in size; note: potency is the fitted concentration of half-maximal effect)
# Summary of the method: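 Cytotoxicity counter-screen run in the same wells as the nilutamide-challenged (3.0 µM final) AR agonist assay in MDA-kb2 cells. Compounds tested at 15 concentrations for 16 h, 37 °C without CO2; CellTiter-Fluor fluorescence read.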
# [4] = qHTS assay to identify small molecule agonists of the estrogen receptor beta (ER-beta) signaling pathway - cell viability counter screen (AID 1259380; active = well fitted curve in the direction sought with a large enough effect in the repeat runs; an effect the other way counts as inactive or inconclusive; note: nearly all actives have a fitted effect of over 30% in size; note: potency is the fitted concentration of half-maximal effect)
# Summary of the method: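 Cell viability counter screen: CellTiter-Glo luminescence (30 min, room temperature) measured in the same wells as the beta-lactamase readout, after 16 hr compound exposure at 37C of ER-beta-bla HEK293T cells in 2% charcoal-stripped FBS medium.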
# [5] = molecular target: Androgen receptor (Homo sapiens) (UniProt P10275); experiment: qHTS assay to identify small molecule agonists of the androgen receptor (AR) signaling pathway in the presence of an antagonist (AID 1259381); note: nearly all actives have a fitted effect of over 15% in size
# Chain of Androgen receptor (Homo sapiens) (P10275 whole entry, looked up): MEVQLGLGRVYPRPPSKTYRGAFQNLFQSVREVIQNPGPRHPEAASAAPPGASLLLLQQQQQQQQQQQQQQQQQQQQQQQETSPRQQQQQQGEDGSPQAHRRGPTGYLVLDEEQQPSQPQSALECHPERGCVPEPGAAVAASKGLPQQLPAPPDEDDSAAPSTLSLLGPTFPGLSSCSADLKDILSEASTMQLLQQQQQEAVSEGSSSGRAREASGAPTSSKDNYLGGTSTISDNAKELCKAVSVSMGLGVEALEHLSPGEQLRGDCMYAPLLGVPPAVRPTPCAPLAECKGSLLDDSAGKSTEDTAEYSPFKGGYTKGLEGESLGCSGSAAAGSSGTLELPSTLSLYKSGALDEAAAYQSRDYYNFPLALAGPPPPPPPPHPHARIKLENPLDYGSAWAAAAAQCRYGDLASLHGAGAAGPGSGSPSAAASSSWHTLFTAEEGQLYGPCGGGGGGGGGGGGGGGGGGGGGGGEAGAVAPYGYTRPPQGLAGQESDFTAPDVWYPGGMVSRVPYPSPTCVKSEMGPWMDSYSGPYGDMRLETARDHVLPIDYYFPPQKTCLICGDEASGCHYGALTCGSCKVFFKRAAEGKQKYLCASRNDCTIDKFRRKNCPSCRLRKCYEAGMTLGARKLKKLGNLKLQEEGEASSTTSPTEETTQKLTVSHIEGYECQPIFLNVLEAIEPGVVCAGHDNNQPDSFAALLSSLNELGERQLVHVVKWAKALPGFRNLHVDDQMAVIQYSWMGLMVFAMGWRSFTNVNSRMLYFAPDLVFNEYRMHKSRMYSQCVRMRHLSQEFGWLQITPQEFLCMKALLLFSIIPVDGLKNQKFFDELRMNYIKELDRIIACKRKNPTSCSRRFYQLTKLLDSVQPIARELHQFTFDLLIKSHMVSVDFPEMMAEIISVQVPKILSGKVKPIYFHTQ
# Summary of the method: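 Agonist-mode confirmation run against 3.0 uM final nilutamide: compounds titrated at 15 concentrations onto MDA-kb2 MMTV-luciferase reporter cells. Luminescence measured with ONE-Glo following 16 hr incubation, 37C, 0% CO2.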
# [6] = qHTS assay to identify small molecule antagonists of the estrogen receptor beta (ER-beta) signaling pathway - cell viability counter screen (AID 1259382; active = well fitted curve in the direction sought with a large enough effect in the repeat runs; an effect the other way counts as inactive or inconclusive; note: nearly all actives have a fitted effect of over 55% in size; note: potency is the fitted concentration of half-maximal effect)
# Summary of the method: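 Cytotoxicity was measured in the same wells by CellTiter-Glo luminescence after 30 min at room temperature. Cells were ER-beta-bla HEK293T in charcoal-stripped serum, given compound together with 1 nM E2 and incubated 16 h at 37C.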
# [7] = qHTS assay to identify small molecule agonists or antagonists of the thyroid stimulating hormone receptor (TSHR) signaling pathway - wild type cell line counter screen (AID 1259384)
# Summary of the method: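 Wild-type Hek293 cells, 800/well, 18 h at 37C, then compound with Ro20-1724 for 30 min RT. cAMP by HTRF (cAMP-d2/anti-cAMP cryptate), 1 h RT, fluorescence read. 15 concentrations, triplicates.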
# [8] = molecular target: Thyrotropin receptor (Homo sapiens) (UniProt P16473); experiment: qHTS assay to identify small molecule antagonists of the thyroid stimulating hormone receptor (TSHR) signaling pathway (AID 1259385); note: nearly all actives have a fitted effect of over 20% in size
# Chain of Thyrotropin receptor (Homo sapiens) (P16473 whole entry, looked up): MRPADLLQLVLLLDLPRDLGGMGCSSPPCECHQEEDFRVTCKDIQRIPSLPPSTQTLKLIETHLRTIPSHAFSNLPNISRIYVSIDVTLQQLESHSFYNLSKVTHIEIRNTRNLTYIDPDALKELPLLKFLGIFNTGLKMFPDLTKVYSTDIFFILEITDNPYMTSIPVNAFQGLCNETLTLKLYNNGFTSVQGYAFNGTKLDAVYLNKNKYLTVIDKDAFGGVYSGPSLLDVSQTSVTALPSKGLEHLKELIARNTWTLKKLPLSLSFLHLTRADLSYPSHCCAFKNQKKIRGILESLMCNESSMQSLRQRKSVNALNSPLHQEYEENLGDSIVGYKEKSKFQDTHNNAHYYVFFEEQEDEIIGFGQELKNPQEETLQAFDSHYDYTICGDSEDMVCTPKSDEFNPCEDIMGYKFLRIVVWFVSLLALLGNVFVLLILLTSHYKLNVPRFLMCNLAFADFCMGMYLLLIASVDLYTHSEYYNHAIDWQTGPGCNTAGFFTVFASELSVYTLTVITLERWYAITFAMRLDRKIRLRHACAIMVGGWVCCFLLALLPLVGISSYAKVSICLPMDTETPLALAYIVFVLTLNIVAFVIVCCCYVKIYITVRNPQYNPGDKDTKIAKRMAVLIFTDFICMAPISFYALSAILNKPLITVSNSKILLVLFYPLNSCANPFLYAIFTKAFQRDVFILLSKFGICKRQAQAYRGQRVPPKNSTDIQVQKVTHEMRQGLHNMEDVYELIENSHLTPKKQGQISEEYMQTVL
# Summary of the method: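 TSHR-HEK293 cells (800/well) plated 18 h, then compounds with Ro20-1724 and TSH at 1.5 ng/mL final, 30 min at room temperature. cAMP quantified by HTRF (cAMP-d2/anti-cAMP-cryptate, 1 h); 15 concentrations in triplicate.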
# [9] = qHTS assay to identify small molecule agonists of the estrogen receptor alpha (ER-alpha) signaling pathway in the presence of an antagonist - cell viability counter screen (AID 1259386; active = well fitted curve in the direction sought with a large enough effect in the repeat runs; an effect the other way counts as inactive or inconclusive; note: nearly all actives have a fitted effect of over 30% in size; note: potency is the fitted concentration of half-maximal effect)
# Summary of the method: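 Compounds tested at 15 concentrations for 22 h at 37C alongside 10.0nM (final) ICI-182,780 antagonist, in VM7Luc4E2 cells grown in phenol red-free, charcoal-stripped medium. Viability read by CellTiter-Fluor fluorescence after 1 h reagent incubation.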
# [10] = molecular target: Progesterone receptor (Homo sapiens) (UniProt P06401); experiment: qHTS assay to identify small molecule agonists of the progesterone receptor (PR) signaling pathway (AID 1346784); note: nearly all actives have a fitted effect of over 30% in size
# Chain of Progesterone receptor (Homo sapiens) (P06401 whole entry, looked up): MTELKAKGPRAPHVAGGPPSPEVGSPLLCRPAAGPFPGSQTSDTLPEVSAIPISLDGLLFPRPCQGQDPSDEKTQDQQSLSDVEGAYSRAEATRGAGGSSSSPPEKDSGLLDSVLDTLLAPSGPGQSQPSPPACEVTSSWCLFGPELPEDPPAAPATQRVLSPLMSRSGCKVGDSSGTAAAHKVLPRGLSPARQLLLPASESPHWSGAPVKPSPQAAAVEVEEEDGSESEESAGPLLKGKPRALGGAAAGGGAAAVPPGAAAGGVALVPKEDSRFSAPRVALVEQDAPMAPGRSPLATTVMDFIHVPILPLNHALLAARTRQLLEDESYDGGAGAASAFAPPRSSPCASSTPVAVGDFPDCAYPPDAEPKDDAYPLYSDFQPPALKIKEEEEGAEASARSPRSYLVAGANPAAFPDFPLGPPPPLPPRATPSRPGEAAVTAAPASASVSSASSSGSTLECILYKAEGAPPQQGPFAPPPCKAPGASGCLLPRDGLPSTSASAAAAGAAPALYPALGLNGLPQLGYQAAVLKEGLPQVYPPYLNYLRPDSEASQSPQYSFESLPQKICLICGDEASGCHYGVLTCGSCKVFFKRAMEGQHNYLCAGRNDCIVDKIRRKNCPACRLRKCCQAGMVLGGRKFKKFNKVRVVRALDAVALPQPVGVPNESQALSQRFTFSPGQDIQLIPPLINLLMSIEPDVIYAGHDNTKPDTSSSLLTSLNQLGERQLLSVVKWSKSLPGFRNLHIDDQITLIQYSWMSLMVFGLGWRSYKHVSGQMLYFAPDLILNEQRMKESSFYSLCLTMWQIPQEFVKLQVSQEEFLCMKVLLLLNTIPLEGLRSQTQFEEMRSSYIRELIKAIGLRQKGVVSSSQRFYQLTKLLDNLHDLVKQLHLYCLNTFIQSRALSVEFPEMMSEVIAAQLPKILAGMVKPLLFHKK
# Summary of the method: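 Agonist mode, quantitative HTS format in a HEK 293T line expressing a UAS-controlled beta-lactamase reporter; 16 hr compound exposure at 37C in 2% charcoal-stripped FBS, then LiveBLAzer B/G FRET fluorescence.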
# [11] = qHTS assay to identify small molecule antagonists of the progesterone receptor (PR) signaling pathway - cell viability counter screen (AID 1346798; active = well fitted curve in the direction sought with a large enough effect in the repeat runs; an effect the other way counts as inactive or inconclusive; note: nearly all actives have a fitted effect of over 50% in size; note: potency is the fitted concentration of half-maximal effect)
# Summary of the method: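 Same-well multiplex: after 16 hr at 37C with compound and R5020 stimulation, HEK293T cells carrying a UAS-bla reporter received LiveBLAzer substrate (2 hr RT), then CellTiter-Glo (30 min RT) for luminescent viability.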
# [12] = qHTS assay to identify small molecule agonists of the progesterone receptor (PR) signaling pathway - cell viability counter screen (AID 1346799); note: nearly all actives have a fitted effect of over 45% in size; note: potency is the fitted concentration of half-maximal effect
# Summary of the method: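 Counter screen for cytotoxicity: compound-treated PR-UAS-bla HEK293T cells (16 hr, 37C, 5% CO2) were assayed with CellTiter-Glo, luminescence measured after 30 min at room temperature.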
# [13] = qHTS assay to identify small molecule antagonists of the TGF-beta/Smad signaling pathway - cell viability counter screen (AID 1346824; active = well fitted curve in the direction sought with a large enough effect in the repeat runs; an effect the other way counts as inactive or inconclusive; note: nearly all actives have a fitted effect of over 50% in size; note: potency is the fitted concentration of half-maximal effect)
# Summary of the method: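 SBE-bla HEK 293T cells, incubated overnight, then compound plus 0.25 ng/mL TGF-beta1 (stock added) for 5 hr at 37 C. Viability was read in the same wells by CellTiter-Glo luminescence after 30 min at room temperature.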
# [14] = qHTS assay to identify small molecule agonists of the TGF-beta/Smad signaling pathway - cell viability counter screen (AID 1346829; active = well fitted curve in the direction sought with a large enough effect in the repeat runs; an effect the other way counts as inactive or inconclusive; note: nearly all actives have a fitted effect of over 45% in size; note: potency is the fitted concentration of half-maximal effect)
# Summary of the method: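 In parallel with the Smad reporter read, viability of HEK 293T cells stably carrying SBE-bla is quantified by ATP luminescence following 5 hr compound treatment.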
# [15] = qHTS assay to identify small molecule agonists of the TGF-beta/Smad signaling pathway (AID 1346859; active = well fitted activation curve with a large enough effect in the signal ratio in the repeat runs, not every such curve was filed as active; the % refers to the signal ratio; note: series mostly up to about 77 µM)
# Summary of the method: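 Smad-responsive beta-lactamase reporter cells (HEK 293T) received compounds from DMSO stocks after overnight attachment, were incubated 5 hr, then treated 2 hr with FRET substrate before dual-emission fluorescence measurement (405 nm excitation).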
# [16] = molecular target: Estrogen receptor beta (Homo sapiens) (UniProt Q92731); experiment: qHTS assay to identify small molecule antagonists of the estrogen receptor beta (ER-beta) signaling pathway (AID 1259378; active = well fitted inhibition curve with a large enough effect in the signal ratio in the repeat runs, not every such curve was filed as active; the % refers to the signal ratio; note: potency is the fitted concentration of half-maximal effect)
# Summary of the method: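 ER-beta-UAS-bla HEK293T cells in 2% charcoal-stripped FBS medium treated with compound plus 1nM final 17-beta-estradiol for 16 hr at 37C. Beta-lactamase reporter read by FRET substrate fluorescence after 2 hours at room temperature.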
# [17] = molecular target: Estrogen receptor (Homo sapiens) (UniProt P03372); experiment: qHTS assay to identify small molecule agonists of the estrogen receptor alpha (ER-alpha) signaling pathway in the presence of an antagonist (AID 1259383); note: top concentration of the series differs between compounds; nearly all actives have a fitted effect of over 15% in size
# Chain of Estrogen receptor (Homo sapiens) (P03372 whole entry, looked up): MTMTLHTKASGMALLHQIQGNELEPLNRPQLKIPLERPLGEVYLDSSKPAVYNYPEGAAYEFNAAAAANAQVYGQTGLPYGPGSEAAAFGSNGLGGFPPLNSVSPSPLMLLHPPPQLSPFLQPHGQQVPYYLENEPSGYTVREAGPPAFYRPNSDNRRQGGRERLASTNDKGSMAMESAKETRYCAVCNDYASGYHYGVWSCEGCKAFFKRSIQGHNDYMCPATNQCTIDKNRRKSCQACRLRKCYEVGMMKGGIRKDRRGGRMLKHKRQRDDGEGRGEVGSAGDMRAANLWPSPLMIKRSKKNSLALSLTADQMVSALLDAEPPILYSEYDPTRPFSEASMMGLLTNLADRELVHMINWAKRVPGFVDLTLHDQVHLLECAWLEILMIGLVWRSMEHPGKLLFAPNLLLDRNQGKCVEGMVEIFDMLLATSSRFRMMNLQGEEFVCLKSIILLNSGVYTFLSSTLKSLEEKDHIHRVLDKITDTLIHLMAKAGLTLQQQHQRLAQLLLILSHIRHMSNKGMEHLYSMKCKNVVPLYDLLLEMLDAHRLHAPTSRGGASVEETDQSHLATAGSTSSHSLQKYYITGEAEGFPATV
# Summary of the method: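 Agonist-mode confirmation run in the presence of 10.0nM (final) ICI-182,780 antagonist. The reporter was ERE-driven luciferase in VM7Luc4E2 cells, grown in charcoal-stripped serum. Cells were exposed to 15-concentration compound series for 22hr, then ONE-Glo luminescence was read.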
# [18] = molecular target: Progesterone receptor (Homo sapiens) (UniProt P06401); experiment: qHTS assay to identify small molecule antagonists of the progesterone receptor (PR) signaling pathway (AID 1346795; active = well fitted inhibition curve with a large enough effect in the signal ratio in the repeat runs, not every such curve was filed as active; the % refers to the signal ratio; note: potency is the fitted concentration of half-maximal effect)
# Summary of the method: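 HEK293T PR-UAS-bla reporter cells in charcoal-stripped serum (2%) received compound after a 6 hr settling period, followed by R5020 agonist at 1 nM final; 16 hr incubation preceded the FRET substrate step and fluorescence measurement.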
# [19] = molecular target: Thyrotropin-releasing hormone receptor (Homo sapiens) (UniProt P34981); experiment: qHTS assay to identify small molecule antagonists of the thyrotropin-releasing hormone receptor (TRHR) signaling pathway (AID 1346877; active = well fitted inhibition curve with a large enough effect in the repeat runs, not every such curve was filed as active; note: potency is the fitted concentration of half-maximal effect)
# Chain of Thyrotropin-releasing hormone receptor (Homo sapiens) (P34981 whole entry, looked up): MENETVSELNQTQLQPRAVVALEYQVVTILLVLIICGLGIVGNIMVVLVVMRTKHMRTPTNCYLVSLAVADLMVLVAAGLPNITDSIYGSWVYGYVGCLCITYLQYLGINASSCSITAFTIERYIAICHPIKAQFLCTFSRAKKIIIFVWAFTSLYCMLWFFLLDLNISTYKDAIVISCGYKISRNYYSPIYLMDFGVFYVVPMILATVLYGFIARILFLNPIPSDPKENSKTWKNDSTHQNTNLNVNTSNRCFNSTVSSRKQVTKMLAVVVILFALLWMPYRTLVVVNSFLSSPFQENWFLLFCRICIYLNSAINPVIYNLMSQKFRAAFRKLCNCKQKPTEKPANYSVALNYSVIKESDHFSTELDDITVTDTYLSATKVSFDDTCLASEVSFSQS
# Summary of the method: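 Antagonist mode: after a 5 min room-temperature compound exposure, cells were stimulated with 1 nM (final) TRH. Dye-loaded TRHR-HEK293 cells were used, and calcium-dependent fluorescence was followed for 3 min, with 15-point titrations run in triplicate.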
# [20] = molecular target: Thyrotropin-releasing hormone receptor (Homo sapiens) (UniProt P34981); experiment: qHTS assay to identify small molecule agonists of the thyrotropin-releasing hormone receptor (TRHR) signaling pathway (AID 1346891); note: potency is the fitted concentration of half-maximal effect;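 for activation: HEK293 cells expressing TRHR with calcium dye readout; series mostly up to about 58 µM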
# Summary of the method: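 Agonist-mode calcium mobilisation screen: TRHR-transfected HEK293 cells cultured overnight (18 h), dye-loaded for 2 h at 37 °C, exposed to compounds, and monitored by fluorescence for 3 min.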
smiles,measurement,setting,value
C=CCOC(=O)c1ccccc1N,Potency,[1],inactive
same,Potency,[2],inactive
same,Potency,[3],inactive
same,Potency,[4],30.8 µM (active)
same,Potency,[5],inactive
same,Potency,[6],inactive
same,Potency,[7],inactive
same,Potency,[8],inactive
same,Potency,[9],inactive
same,Potency,[10],inactive
same,Potency,[11],inactive
same,Potency,[12],inactive
same,Potency,[13],inactive
same,Potency,[14],inactive
same,outcome,[15],inactive
CC(Cc1ccc(OCC(=O)O)cc1)NCC(O)c1csc(C(F)(F)F)n1 (stereo unspecified),Potency,[1],inactive
same,Potency,[2],inactive
same,Potency,[16],inactive
same,Potency,[4],inactive
same,Potency,[17],inactive
same,Potency,[7],inactive
same,Potency,[8],inactive
same,Potency,[10],inactive
same,Potency,[18],inactive
same,Potency,[11],inactive
same,Potency,[12],inactive
same,Potency,[13],inactive
same,Potency,[14],inactive
same,outcome,[15],inactive
same,Potency,[19],inactive
same,Potency,[20],inactive
O=[N+]([O-])c1ccc(Cl)c(Cl)c1Cl,Potency,[1],inactive
same,Potency,[2],inactive
same,Potency,[16],inactive
same,Potency,[3],inactive
same,Potency,[6],inactive
same,Potency,[17],inactive
same,Potency,[7],inactive
same,Potency,[9],inactive
same,Potency,[10],inactive
same,Potency,[18],inactive
same,Potency,[11],inactive
same,Potency,[12],inactive
same,Potency,[13],inactive
same,Potency,[14],inactive
same,Potency,[20],inactive
C#CCC1=C(C)C(OC(=O)C2C(C=C(C)C)C2(C)C)CC1=O (stereo unspecified),Potency,[1],inactive
same,Potency,[2],inactive
same,Potency,[16],60.7 µM (active)
same,Potency,[3],inactive
same,Potency,[7],inactive
same,Potency,[8],inactive
same,Potency,[9],inactive
same,Potency,[10],inactive
same,Potency,[13],inactive
same,outcome,[15],inactive
same,Potency,[20],inactive
CCCCCCCCCCCCCCn1cc[n+](C)c1,Potency,[1],122 nM (active) and 42.8 nM (active)
same,Potency,[2],inactive
same,Potency,[16],inactive
same,Potency,[4],30.7 µM (active) and 60.4 µM (active)
same,Potency,[6],34.4 µM (active) and 34 µM (active) and inactive
same,Potency,[7],inactive
same,Potency,[9],15.4 µM (active) and 24.1 µM (active)
same,Potency,[10],inactive
same,Potency,[18],inactive
same,Potency,[12],30.7 µM (active) and 42.8 µM (active) and inactive
same,outcome,[15],inactive
CCC[CH2][Sn]([CH2]CCC)([CH2]CCC)[O][Sn]([CH2]CCC)([CH2]CCC)[CH2]CCC,Potency,[1],212 nM (active)
same,activation,[2],-9.06% [at 8.39 µM] (inactive)
same,Potency,[3],0.475 µM (active)
same,Potency,[4],1.06 µM (active)
same,activation,[5],-10.6% [at 8.39 µM] (inactive)
same,Potency,[6],1.19 µM (active)
same,activation,[17],-15.3% [at 8.39 µM] (inactive)
same,cAMP activity change,[7],"1.6% [at 8.39 µM, stronger effect = higher value] (inactive)"
same,"activity change, negative = inhibition",[8],0.334% [at 8.39 µM] (inactive)
same,Potency,[18],0.752 µM (active)
same,Potency,[11],1.68 µM (active)
same,Potency,[12],1.89 µM (active)
same,Potency,[13],1.51 µM (active)
same,Potency,[14],1.51 µM (active)
same,Potency,[19],1.05 µM (active)
same,Potency,[20],1.35 µM (active)
CCC(C)Br (stereo unspecified),Potency,[1],inactive
same,Potency,[2],inactive
same,Potency,[16],inactive
same,Potency,[4],inactive
same,Potency,[7],inactive
same,Potency,[8],inactive
same,Potency,[9],inactive
same,Potency,[10],inactive
same,Potency,[18],inactive
same,Potency,[11],inactive
same,Potency,[12],inactive
same,Potency,[13],inactive
same,Potency,[14],inactive
same,outcome,[15],inactive
Nc1ccccc1-c1ccccc1,Potency,[1],inactive
same,Potency,[2],inactive
same,Potency,[16],inactive
same,Potency,[3],inactive
same,Potency,[4],48.3 µM (active)
same,Potency,[17],inactive
same,Potency,[7],inactive
same,Potency,[9],inactive
same,Potency,[10],inactive
same,Potency,[12],30.5 µM (active)
same,Potency,[13],inactive
same,outcome,[15],inactive
same,Potency,[19],inactive
same,Potency,[20],inactive
Clc1ccc(C2(Cn3cncn3)OCCO2)c(Cl)c1,Potency,[1],inactive
same,Potency,[2],inactive
same,Potency,[16],inactive
same,Potency,[3],inactive
same,Potency,[4],inactive
same,Potency,[17],inactive
same,Potency,[7],inactive
same,Potency,[8],inactive
same,Potency,[9],inactive
same,Potency,[10],inactive
same,Potency,[13],inactive
same,Potency,[14],inactive
same,outcome,[15],inactive
same,Potency,[20],inactive
